Assay results from PubChem BioAssay AID1159580 (chemical genetic matrix, 2015).
Among all 5,500 compounds or so, about 2,000 (36%) were called active. Another 18% or so got no clear call; they are omitted. No stated cut-off is given here; in the data, active means normalized growth mostly below about 0.91 (no sharp cut-off); inconclusive means no clear call, values can overlap the other calls; inactive means mostly above about 0.92. Some of the results follow.

Assay: chemical genetic growth profiling, strain panel (AID 1159580);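 further: tested at 20 µM; growth read once vehicle control cultures reached saturation at 30 °C; 1 = growth at the plate median or of vehicle wells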
Conditions: growth OD

Measured: normalized growth

O=C(O)c1cc2cc(Cl)ccc2[nH]1
inactive: S. cerevisiae deletion strains, locus YJR075W, strain HOC1, stronger effect = lower value 1.05 | S. cerevisiae deletion strains, locus YKL009W, strain mrt4, stronger effect = lower value 1.01 | S. cerevisiae deletion strains, locus YKL068W, stronger effect = lower value 0.98 | S. cerevisiae deletion strains, locus YKL085W, strain MDH1 (second series), stronger effect = lower value 1.02 | S. cerevisiae deletion strains, locus YKL085W, strain MDH1, stronger effect = lower value 1.02 | S. cerevisiae deletion strains, locus YKL160W, strain elf1, stronger effect = lower value 1 | S. cerevisiae deletion strains, locus YKL190W, strain CNB1, stronger effect = lower value 1.01 | S. cerevisiae deletion strains, locus YKR001C, strain vps1, stronger effect = lower value 0.984 | S. cerevisiae deletion strains, locus YKR026C, strain gcn3, stronger effect = lower value 0.963 | S. cerevisiae deletion strains, locus YKR091W, strain srl3, stronger effect = lower value 0.994 | S. cerevisiae deletion strains, locus YLL001W, strain dnm1, stronger effect = lower value 0.966 | S. cerevisiae deletion strains, locus YLL026W, stronger effect = lower value 0.98 | S. cerevisiae deletion strains, locus YLL041C, strain sdh2, stronger effect = lower value 0.988 | S. cerevisiae deletion strains, locus YLR027C, strain aat2, stronger effect = lower value 0.992 | S. cerevisiae deletion strains, locus YLR039C, strain RIC1, stronger effect = lower value 1.04 | S. cerevisiae deletion strains, locus YLR058C, strain SHM2, stronger effect = lower value 1.01 | S. cerevisiae deletion strains, locus YLR102C, strain apc9, stronger effect = lower value 0.98 | S. cerevisiae deletion strains, locus YLR113W, strain HOG1, stronger effect = lower value 0.944 | S. cerevisiae deletion strains, locus YLR221C, strain rsa3, stronger effect = lower value 0.991 | S. cerevisiae deletion strains, locus YLR258W, strain gsy2, stronger effect = lower value 0.989 | S. cerevisiae deletion strains, locus YLR262C, strain YPT6 (second series), stronger effect = lower value 0.994 | S. cerevisiae deletion strains, locus YLR262C, strain YPT6, stronger effect = lower value 1.06 | S. cerevisiae deletion strains, locus YLR268W, strain sec22, stronger effect = lower value 1 | S. cerevisiae deletion strains, locus YLR320W, strain mms22, stronger effect = lower value 0.987 | S. cerevisiae deletion strains, locus YLR330W, strain CHS5, stronger effect = lower value 1 | S. cerevisiae deletion strains, locus YLR342W, strain FKS1 (second series), stronger effect = lower value 1.01 | S. cerevisiae deletion strains, locus YLR342W, strain FKS1, stronger effect = lower value 0.991 | S. cerevisiae deletion strains, locus YLR357W, strain rsc2, stronger effect = lower value 0.953 | S. cerevisiae deletion strains, locus YLR370C, strain arc18, stronger effect = lower value 0.981 | S. cerevisiae deletion strains, locus YLR371W, strain rom2, stronger effect = lower value 0.98 | S. cerevisiae deletion strains, locus YLR384C, strain iki3, stronger effect = lower value 0.986 | S. cerevisiae deletion strains, locus YLR418C, strain cdc73, stronger effect = lower value 0.991 | S. cerevisiae deletion strains, locus YML016C, strain PPZ1, stronger effect = lower value 1 | S. cerevisiae deletion strains, locus YML032C, strain rad52, stronger effect = lower value 0.977 | S. cerevisiae deletion strains, locus YML120C, strain ndi1, stronger effect = lower value 0.984 | S. cerevisiae deletion strains, locus YML124C, strain tub3, stronger effect = lower value 0.987 | S. cerevisiae deletion strains, locus YMR058W, strain fet3, stronger effect = lower value 0.985 | S. cerevisiae deletion strains, locus YMR078C, strain ctf18, stronger effect = lower value 0.977 | S. cerevisiae deletion strains, locus YMR125W, strain sto1, stronger effect = lower value 0.959 | S. cerevisiae deletion strains, locus YMR129W, stronger effect = lower value 0.993 | S. cerevisiae deletion strains, locus YMR205C, strain PFK2, stronger effect = lower value 0.956 | S. cerevisiae deletion strains, locus YMR223W, strain ubp8, stronger effect = lower value 0.983 | S. cerevisiae deletion strains, locus YMR231W, strain pep5, stronger effect = lower value 0.989 | S. cerevisiae deletion strains, locus YMR263W, strain SAP30, stronger effect = lower value 1.02 | S. cerevisiae deletion strains, locus YMR307W, strain GAS1, stronger effect = lower value 1.02 | S. cerevisiae deletion strains, locus YNL067W, strain RPL9B, stronger effect = lower value 1.03 | S. cerevisiae deletion strains, locus YNL071W, strain lat1, stronger effect = lower value 0.994 | S. cerevisiae deletion strains, locus YNL128W, strain TEP1, stronger effect = lower value 1.03 | S. cerevisiae deletion strains, locus YNL153C, strain GIM3, stronger effect = lower value 1.03 | S. cerevisiae deletion strains, locus YNL183C, strain NPR1, stronger effect = lower value 0.866 | S. cerevisiae deletion strains, locus YNL209W, strain ssb2, stronger effect = lower value 0.991 | S. cerevisiae deletion strains, locus YNL233W, strain BNI4, stronger effect = lower value 1.01 | S. cerevisiae deletion strains, locus YNL248C, strain rpa49, stronger effect = lower value 0.991 | S. cerevisiae deletion strains, locus YNL250W, strain rad50, stronger effect = lower value 0.971 | S. cerevisiae deletion strains, locus YNL271C, strain bni1, stronger effect = lower value 0.969 | S. cerevisiae deletion strains, locus YNL298W, strain CLA4, stronger effect = lower value 0.978 | S. cerevisiae deletion strains, locus YNL307C, strain MCK1, stronger effect = lower value 0.979 | S. cerevisiae deletion strains, locus YNL322C, strain KRE1 (second series), stronger effect = lower value 0.984 | S. cerevisiae deletion strains, locus YNL322C, strain KRE1, stronger effect = lower value 1.01 | S. cerevisiae deletion strains, locus YNR049C, strain mso1, stronger effect = lower value 0.983 | S. cerevisiae deletion strains, locus YNR052C, strain pop2, stronger effect = lower value 0.989 | S. cerevisiae deletion strains, locus YOL006C, strain TOP1, stronger effect = lower value 1.05 | S. cerevisiae deletion strains, locus YOL012C, strain htz1 0.817 | S. cerevisiae deletion strains, locus YOL147C, strain pex11, stronger effect = lower value 0.981 | S. cerevisiae deletion strains, locus YOR001W, strain rrp6, stronger effect = lower value 1.01 | S. cerevisiae deletion strains, locus YOR061W, strain CKA2, stronger effect = lower value 1.01 | S. cerevisiae deletion strains, locus YOR069W, strain VPS5, stronger effect = lower value 0.996 | S. cerevisiae deletion strains, locus YOR070C, strain gyp1, stronger effect = lower value 0.986 | S. cerevisiae deletion strains, locus YOR080W, strain dia2, stronger effect = lower value 0.981 | S. cerevisiae deletion strains, locus YOR083W, strain WHI5, stronger effect = lower value 1 | S. cerevisiae deletion strains, locus YOR106W, strain vam3, stronger effect = lower value 0.999 | S. cerevisiae deletion strains, locus YOR136W, strain idh2, stronger effect = lower value 0.992 | S. cerevisiae deletion strains, locus YOR144C, strain elg1, stronger effect = lower value 0.989 | S. cerevisiae deletion strains, locus YOR184W, strain ser1, stronger effect = lower value 0.967 | S. cerevisiae deletion strains, locus YOR231W, strain MKK1, stronger effect = lower value 0.926 | S. cerevisiae deletion strains, locus YOR265W, strain rbl2, stronger effect = lower value 0.99 | S. cerevisiae deletion strains, locus YOR270C, strain vph1, stronger effect = lower value 0.984 | S. cerevisiae deletion strains, locus YOR290C, strain snf2, stronger effect = lower value 0.992 | S. cerevisiae deletion strains, locus YOR316C, strain cot1, stronger effect = lower value 0.983 | S. cerevisiae deletion strains, locus YPL051W, strain arl3, stronger effect = lower value 0.991 | S. cerevisiae deletion strains, locus YPL055C, strain LGE1, stronger effect = lower value 1.06 | S. cerevisiae deletion strains, locus YPL078C, strain atp4, stronger effect = lower value 0.997 | S. cerevisiae deletion strains, locus YPL106C, strain sse1, stronger effect = lower value 0.966 | S. cerevisiae deletion strains, locus YPL240C, strain hsp82, stronger effect = lower value 0.998 | S. cerevisiae deletion strains, locus YPL241C, strain CIN2, stronger effect = lower value 1.01 | S. cerevisiae deletion strains, locus YPL256C, strain CLN2, stronger effect = lower value 0.935 | S. cerevisiae deletion strains, locus YPR119W, strain clb2, stronger effect = lower value 0.983 | S. cerevisiae deletion strains, locus YPR141C, strain kar3, stronger effect = lower value 0.976 | S. cerevisiae deletion strains, locus YPR163C, strain tif3, stronger effect = lower value 0.991 | S. cerevisiae deletion strains, locus YPR167C, strain met16, stronger effect = lower value 0.986 | S. cerevisiae deletion strains, strain wtn01, stronger effect = lower value 0.992 | S. cerevisiae strains, strain wild type, stronger effect = lower value 1.01
